Measurements taken from PubChem BioAssay (Tox21).
Unmarked numbers belong to inactive results. Records with an inconclusive call do not appear. Where a call stands in place of a potency, no number is given. Calls of active or inactive are those of the source. Unless noted, calls follow the shape of the full dose curve.

Tests used:
[1] = Nuclear factor erythroid 2-related factor 2/antioxidant responsive element (Nrf2/ARE) small molecule agonists: qHTS cell viability counter screen in human keratinocytes (AID 1919968; active = well fitted curve in the direction sought with a large enough effect in the repeat runs; an effect the other way counts as inactive or inconclusive; also: nearly all actives have a fitted effect of over 55% in size)
Summary of the method: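 CellTiter-Fluor fluorescence, read 1 h after reagent, gave viability in the same wells as the ARE-luciferase assay. KeratinoSens cells (1,500/well) had 23 h compound exposure at 37 C/5% CO2 following 5 h plating.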

[2] = Nuclear factor erythroid 2-related factor 2/antioxidant responsive element (Nrf2/ARE) small molecule agonists: luciferase reporter gene qHTS assay in human keratinocytes (AID 1919969); also: nearly all actives have a fitted effect of over 35% in size; also: potency is read from the fitted curve at half-maximal effect
[3] = molecular target: Gonadotropin-releasing hormone receptor (Homo sapiens) (UniProt P30968); test: Human gonadotropin-releasing hormone receptor (GnRHR) small molecule agonists, calcium flux assay in GnRHR-HEK293 cells (AID 1920063); also: nearly all actives have a fitted effect of over 35% in size
Chain of Gonadotropin-releasing hormone receptor (Homo sapiens) (P30968 whole entry, looked up): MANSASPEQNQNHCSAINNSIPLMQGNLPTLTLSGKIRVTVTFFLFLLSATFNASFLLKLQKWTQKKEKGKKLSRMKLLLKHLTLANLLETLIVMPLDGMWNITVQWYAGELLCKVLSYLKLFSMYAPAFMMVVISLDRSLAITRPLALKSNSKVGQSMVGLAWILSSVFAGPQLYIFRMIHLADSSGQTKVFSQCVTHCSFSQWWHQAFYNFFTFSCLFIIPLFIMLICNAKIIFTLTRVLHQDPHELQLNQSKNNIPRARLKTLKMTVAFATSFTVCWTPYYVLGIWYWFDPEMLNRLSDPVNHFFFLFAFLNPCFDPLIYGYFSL
Summary of the method: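 Agonist mode: compounds at 15 concentrations, in triplicate, went onto calcium dye-loaded GnRHR-HEK293 cells. Intracellular calcium was then followed as 480/540 nm fluorescence at 1 s intervals over 3 min.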

[4] = molecular target: KiSS-1 receptor (Homo sapiens) (UniProt Q969F8); test: Human kisspeptin (KISS1R) small molecule agonists, calcium flux assay in KISS1R-HEK293 cells (AID 1920064; active = well fitted curve in the direction sought with a large enough effect in the repeat runs; an effect the other way counts as inactive or inconclusive)
Chain of KiSS-1 receptor (Homo sapiens) (Q969F8 whole entry, looked up): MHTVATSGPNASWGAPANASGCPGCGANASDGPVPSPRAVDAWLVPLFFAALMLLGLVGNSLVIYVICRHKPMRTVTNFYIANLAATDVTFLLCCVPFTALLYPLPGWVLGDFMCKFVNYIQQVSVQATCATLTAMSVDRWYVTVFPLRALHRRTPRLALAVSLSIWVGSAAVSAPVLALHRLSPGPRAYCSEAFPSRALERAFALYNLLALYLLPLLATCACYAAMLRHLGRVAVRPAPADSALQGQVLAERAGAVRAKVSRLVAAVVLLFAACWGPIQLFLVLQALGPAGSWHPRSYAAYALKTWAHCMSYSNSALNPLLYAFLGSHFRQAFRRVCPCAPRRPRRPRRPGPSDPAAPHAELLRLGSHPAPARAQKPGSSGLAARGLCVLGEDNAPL
Summary of the method: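 Agonist mode: intracellular calcium rise tracked at 1 s intervals over 3 min (480/540 nm) immediately after compound addition to dye-loaded KISS1R-HEK293 stable cells. Each compound tested at 15 concentrations in triplicate.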

[5] = G protein-coupled receptor (GPCR) small molecule agonists, calcium flux assay: HEK293 wild type cell line counter screen (AID 1920065)
Summary of the method: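 Calcium flux counter screen: compound added in agonist mode at 15 concentrations in triplicate to dye-loaded parental HEK293 cells. Fluorescence (480/540) read kinetically for 3 min; ATP served as positive control.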

[6] = p53 small molecule agonists, cell-based qHTS assay with human liver microsomes (AID 1963577)
Summary of the method: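 p53RE-bla reporter cells were pre-incubated 5 h at 37 C, then treated with compounds plus human liver microsomes (0.5 mg/mL final) and NADPH (0.5 mg/mL final) for 16 h at 37 C. Beta-lactamase activity was read by LiveBLAzer fluorescence after 2 h at room temperature.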

[7] = p53 small molecule agonists, cell-based qHTS assay with rat liver microsomes (AID 1963578)
Summary of the method: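 p53RE-bla cells were exposed to compounds together with rat liver microsomes (0.5 mg/mL final) and NADPH (0.5 mg/mL final) for 16 h at 37 C, then read by LiveBLAzer beta-lactamase fluorescence after 2 h at room temperature.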

[8] = p53 small molecule agonists, cell-based qHTS assay: qHTS cell viability counter screen (AID 1963581); also: nearly all actives have a fitted effect of over 45% in size
Summary of the method: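 Counter screen read by CellTiter-Glo luminescence (ATP content, 30 min at room temperature), run in the same wells as the beta-lactamase reporter read. HCT-116 p53RE-bla cells saw compounds for 16 h at 37 C.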

[9] = p53 small molecule agonists, cell-based qHTS assay (AID 1963582; active = well fitted activation curve with a large enough effect in the signal ratio in the repeat runs, not every such curve was filed as active; the % refers to the signal ratio)
Summary of the method: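 Read-out is beta-lactamase FRET fluorescence after 2 h at room temperature with LiveBLAzer B/G substrate. p53 response element-bla cells were treated 16 h at 37 C with compounds in DMSO, added 5 h after seeding.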

[10] = molecular target: 5-hydroxytryptamine receptor 2A (Homo sapiens) (UniProt P28223); test: 5-hydroxytryptamine receptor 2A (HTR2A) small molecule antagonists, cell-based qHTS assay (AID 1963586); also: nearly all actives have a fitted effect of over 45% in size
Chain of 5-hydroxytryptamine receptor 2A (Homo sapiens) (P28223 whole entry, looked up): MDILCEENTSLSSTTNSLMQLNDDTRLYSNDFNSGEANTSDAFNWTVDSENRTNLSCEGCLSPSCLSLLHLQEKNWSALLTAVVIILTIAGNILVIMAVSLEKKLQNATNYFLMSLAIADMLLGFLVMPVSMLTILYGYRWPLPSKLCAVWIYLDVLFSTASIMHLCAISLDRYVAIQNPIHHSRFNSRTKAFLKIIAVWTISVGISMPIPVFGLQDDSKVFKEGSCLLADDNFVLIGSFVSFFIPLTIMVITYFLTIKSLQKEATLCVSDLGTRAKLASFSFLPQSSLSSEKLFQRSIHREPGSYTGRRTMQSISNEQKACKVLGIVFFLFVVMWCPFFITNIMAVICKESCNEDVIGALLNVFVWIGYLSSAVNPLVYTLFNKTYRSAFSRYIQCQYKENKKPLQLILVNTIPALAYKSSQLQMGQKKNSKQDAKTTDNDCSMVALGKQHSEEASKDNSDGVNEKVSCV
Summary of the method: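 CHO cells stably expressing human HTR2A were plated for 18 h at 37 C, then loaded with calcium dye for 1 h. Compounds were preincubated 5 min at room temperature before DOI (4 nM solution) was added. Kinetic fluorescence was read for 3 min.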

[11] = molecular target: 5-hydroxytryptamine receptor 2A (Homo sapiens) (UniProt P28223); test: 5-hydroxytryptamine receptor 2A (HTR2A) small molecule agonists, cell-based qHTS assay (AID 1963587); also: nearly all actives have a fitted effect of over 30% in size
Summary of the method: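 CHO cells stably expressing human HTR2A, plated 18 h, loaded with calcium dye 1 h at 37 C. Agonist mode: compounds added and intracellular calcium fluorescence recorded kinetically for 2 min at 1 sec intervals.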

[12] = molecular target: Muscarinic acetylcholine receptor M1 (Homo sapiens) (UniProt P11229); test: Cholinergic receptor muscarinic 1 (CHRM1) small molecule antagonists, cell-based qHTS assay (AID 1963588); also: nearly all actives have a fitted effect of over 40% in size
Chain of Muscarinic acetylcholine receptor M1 (Homo sapiens) (P11229 whole entry, looked up): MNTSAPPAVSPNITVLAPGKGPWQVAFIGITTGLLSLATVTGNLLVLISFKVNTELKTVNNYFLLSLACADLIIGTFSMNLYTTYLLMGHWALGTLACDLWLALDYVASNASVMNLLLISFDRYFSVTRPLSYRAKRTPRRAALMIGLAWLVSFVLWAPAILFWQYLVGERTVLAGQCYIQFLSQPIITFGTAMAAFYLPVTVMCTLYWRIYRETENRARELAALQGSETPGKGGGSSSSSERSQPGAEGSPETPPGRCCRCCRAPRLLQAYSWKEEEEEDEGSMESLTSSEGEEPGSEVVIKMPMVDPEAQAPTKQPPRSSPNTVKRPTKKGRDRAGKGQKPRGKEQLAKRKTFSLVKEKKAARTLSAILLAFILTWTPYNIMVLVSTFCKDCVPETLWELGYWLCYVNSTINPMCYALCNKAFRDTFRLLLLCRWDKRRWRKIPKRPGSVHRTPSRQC
Summary of the method: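 Compounds were tested at 15 concentrations in three independent runs. Dye-loaded CHRM1-CHO cells were exposed 5 min at room temperature before stimulation by acetylcholine added at 50nM. Intracellular calcium was read kinetically on FDSS for 3 min.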

[13] = molecular target: Muscarinic acetylcholine receptor M1 (Homo sapiens) (UniProt P11229); test: Cholinergic receptor muscarinic 1 (CHRM1) small molecule agonists, cell-based qHTS assay (AID 1963589); also: nearly all actives have a fitted effect of over 35% in size
Summary of the method: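 Agonist-mode calcium-flux screen: compounds at 15 concentrations, three independent runs, were pin-transferred onto dye-loaded human CHRM1-CHO cells. Fluorescence was then recorded kinetically every second over minutes.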

[14] = cAMP Responsive Elements (CRE) small molecule agonists, cell-based qHTS assay (AID 1963590)
Summary of the method: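 Agonist mode: compound added to CRE-bla HEK 293T cells (2,000/well, 18 h after plating) for 3 h at 37 C/5% CO2. Reporter activity detected via FRET beta-lactamase substrate, 2 h room-temperature loading.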

[15] = cAMP Responsive Elements (CRE) small molecule antagonists, cell-based qHTS assay (AID 1963591; active = well fitted inhibition curve with a large enough effect in the signal ratio in the repeat runs, not every such curve was filed as active; the % refers to the signal ratio)
Summary of the method: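 Antagonist mode: compounds are added alongside the adenylyl cyclase activator NKH477 (0.25 uM final) to CRE-bla HEK293T cells for 3 h. LiveBLAzer FRET substrate, 2 h at room temperature, reports bla expression.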

[16] = molecular target: Beta-2 adrenergic receptor (Homo sapiens) (UniProt P07550); test: Adrenergic beta2 receptor (ADRB2) small molecule antagonists, cell-based qHTS assay (AID 1963592); also: series mostly up to about 92 µM; nearly all actives have a fitted effect of over 50% in size
Chain of Beta-2 adrenergic receptor (Homo sapiens) (P07550 whole entry, looked up): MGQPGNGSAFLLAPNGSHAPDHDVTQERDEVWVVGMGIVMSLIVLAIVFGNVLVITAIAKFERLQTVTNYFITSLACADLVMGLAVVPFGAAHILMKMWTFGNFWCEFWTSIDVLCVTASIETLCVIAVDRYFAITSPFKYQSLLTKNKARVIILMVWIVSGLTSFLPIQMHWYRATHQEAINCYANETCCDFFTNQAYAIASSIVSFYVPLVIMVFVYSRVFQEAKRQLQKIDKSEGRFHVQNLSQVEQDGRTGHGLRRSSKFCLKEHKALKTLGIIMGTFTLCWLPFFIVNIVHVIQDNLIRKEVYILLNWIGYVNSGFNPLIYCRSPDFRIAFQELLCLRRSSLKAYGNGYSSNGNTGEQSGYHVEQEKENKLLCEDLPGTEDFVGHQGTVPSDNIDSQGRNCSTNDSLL
Summary of the method: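 Assay format: CHO-ADRB2 cells, 18-20hr seeding at 37C/5% CO2, then compound plus 1nM isoproterenol agonist mix for 0.5hr RT. Homogeneous time-resolved fluorescence cAMP detection after 1hr, expressed as 665/615 nm ratio.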

[17] = molecular target: D(2) dopamine receptor (Homo sapiens) (UniProt P14416); test: Dopamine D2 receptor (DRD2) small molecule agonists, cell-based qHTS assay (AID 1963594); also: nearly all actives have a fitted effect of over 35% in size
Chain of D(2) dopamine receptor (Homo sapiens) (P14416 whole entry, looked up): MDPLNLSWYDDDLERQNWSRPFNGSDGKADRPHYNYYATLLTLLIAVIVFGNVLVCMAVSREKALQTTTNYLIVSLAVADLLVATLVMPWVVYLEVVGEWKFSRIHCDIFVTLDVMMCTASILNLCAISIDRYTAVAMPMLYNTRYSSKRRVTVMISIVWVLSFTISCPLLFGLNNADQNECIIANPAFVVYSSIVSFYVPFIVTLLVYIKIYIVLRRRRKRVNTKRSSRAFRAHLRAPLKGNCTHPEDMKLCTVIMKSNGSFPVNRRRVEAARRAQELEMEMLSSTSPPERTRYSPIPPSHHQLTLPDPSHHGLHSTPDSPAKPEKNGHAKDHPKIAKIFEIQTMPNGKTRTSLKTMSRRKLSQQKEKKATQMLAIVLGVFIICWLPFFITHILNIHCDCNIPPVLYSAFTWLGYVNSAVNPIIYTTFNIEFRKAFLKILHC
Summary of the method: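 HEK293 cells stably expressing human DRD2, pre-treated with PDE inhibitor Ro20-1724 (0.1 mM final) and compound 10 min at room temperature, then stimulated with NKH477 (200nM […]) for 30 min. cAMP read by HTRF (665/620 nm).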

[18] = molecular target: D(2) dopamine receptor (Homo sapiens) (UniProt P14416); test: Dopamine D2 receptor (DRD2) small molecule antagonists, cell-based qHTS assay (AID 1963595; active = well fitted inhibition curve with a large enough effect in the signal ratio in the repeat runs, with a control signal flat; the % refers to the signal ratio)
Summary of the method: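 Human DRD2 antagonist qHTS measuring cAMP by HTRF. The cells are exposed to compound for 10 min, then to NKH477 (200 nM) and quinpirole (12 nM) for 30 min at RT, with Ro20-1724 (0.1 mM) present throughout.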

[19] = p53 small molecule agonists, cell-based qHTS assay with rat liver microsomes: qHTS cell viability counter screen (AID 1963580); also: nearly all actives have a fitted effect of over 45% in size
Summary of the method: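 After the beta-lactamase ratio was read, CellTiter-Glo was added to the same wells and luminescence measured at 30 min; cells had been treated 16 h at 37 C with compounds, rat liver microsomes and NADPH (0.5 mg/mL final each).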

[20] = p53 small molecule agonists, cell-based qHTS assay with human liver microsomes: qHTS cell viability counter screen (AID 1963579); also: nearly all actives have a fitted effect of over 45% in size
Summary of the method: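 p53RE-bla cells (4,000/well) were pre-incubated 5 h at 37 C, then given compounds in DMSO plus human liver microsomes (0.5 mg/mL final) and NADPH (0.5 mg/mL final) for 16 h at 37 C. Viability was read by CellTiter-Glo luminescence.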

## C/C=C/C(=O)CC
[1]
  activity change, negative = cytotoxicity: -0.853% [at 19 µM]
[2]
  Potency: 10.5 µM (active)
[3]
  activity change: 1.75% [at 11.8 µM, hits give high values]
[4]
  activation: -0.292% [at 15.8 µM]
[5]
  activation: 0.719% [at 11.8 µM]
[6]
  activation: -15.9% [at 13.5 µM]
[7]
  activation: -0.406% [at 13.6 µM]
[8]
  activity change, negative = cytotoxicity: 7.07% [at 13.5 µM]
[9]
  activation: -2.81% [at 13.5 µM]
[10]
  activity, negative = inhibition: 10.6% [at 12.7 µM]
[11]
  activation: -1.41% [at 15.9 µM]
[12]
  activity, negative = inhibition: 37.8% [at 12.6 µM]
[13]
  activation: 0.129% [at 15.8 µM]
[14]
  activation: -0.284% [at 19 µM]
[15]
  activity change, negative = inhibition: 1.47% [at 18.9 µM]
[16]
  activity change, negative = inhibition: 3.38% [at 19 µM]
[17]
  activation: -9.38% [at 19 µM]
[18]
  activity change, negative = inhibition: 0.284% [at 18.9 µM]

## CN(C)CCCOC1(Cc2ccccc2)CCCCCC1
[1]
  Potency: inactive
[2]
  Potency: inactive
[3]
  Potency: inactive
[4]
  outcome: inactive
[5]
  outcome: inactive
[6]
  Potency: inactive
[7]
  Potency: inactive
[19]
  Potency: inactive
[11]
  Potency: inactive
[12]
  Potency: inactive
[13]
  Potency: inactive
[14]
  Potency: inactive
[15]
  Potency: inactive
[16]
  Potency: inactive
[17]
  Potency: inactive
[18]
  Potency: inactive

## Cc1cc(CCCOc2c(C)cc(-c3noc(C(F)(F)F)n3)cc2C)on1
[1]
  Potency: inactive
[2]
  Potency: 11.9 µM (active)
[3]
  Potency: inactive
[4]
  outcome: inactive
[5]
  outcome: inactive
[6]
  Potency: inactive
[7]
  Potency: inactive
[8]
  Potency: inactive
[10]
  Potency: inactive
[11]
  Potency: inactive
[12]
  Potency: inactive
[13]
  Potency: inactive
[14]
  Potency: inactive
[18]
  Potency: inactive

## Cc1cc(NS(=O)(=O)c2ccc(N)cc2)nc(C)n1
[1]
  Potency: inactive
[2]
  Potency: inactive
[3]
  Potency: inactive
[4]
  outcome: inactive
[5]
  outcome: inactive
[6]
  Potency: inactive
[20]
  Potency: inactive
[19]
  Potency: inactive
[8]
  Potency: inactive
[9]
  Potency: inactive
[11]
  Potency: inactive
[12]
  Potency: inactive
[13]
  Potency: inactive
[14]
  Potency: inactive
[15]
  Potency: inactive
[16]
  Potency: inactive
[17]
  Potency: inactive
[18]
  Potency: inactive

## CC(C)CC(C)CC(C)CC(C)COC(=O)c1ccccc1C(=O)OCC(C)CC(C)CC(C)CC(C)C (stereo not drawn)
[1]
  Potency: inactive
[2]
  Potency: inactive
[3]
  Potency: inactive
[4]
  outcome: inactive
[5]
  outcome: inactive
[6]
  Potency: inactive
[7]
  Potency: inactive
[8]
  Potency: inactive
[9]
  Potency: inactive
[10]
  Potency: inactive
[11]
  Potency: inactive
[12]
  Potency: inactive
[13]
  Potency: inactive
[14]
  Potency: inactive
[15]
  Potency: inactive
[16]
  Potency: inactive
[17]
  Potency: inactive
[18]
  Potency: inactive

## CC(C)(C)C(=O)OCOC(=O)[C@@H]1N2C(=O)[C@@H](NC(=O)[C@H](N)c3ccccc3)[C@H]2SC1(C)C
[1]
  Potency: inactive
[2]
  Potency: inactive
[3]
  Potency: inactive
[4]
  outcome: inactive
[5]
  outcome: inactive
[6]
  Potency: inactive
[20]
  Potency: inactive
[19]
  Potency: inactive
[8]
  Potency: inactive
[9]
  Potency: inactive
[10]
  Potency: inactive
[11]
  Potency: inactive
[12]
  Potency: inactive
[13]
  Potency: inactive
[16]
  Potency: inactive
[17]
  Potency: inactive
[18]
  Potency: inactive

## CCCCCCC(O)CCCCCCCCCCC(=O)OC (stereo not drawn)
[1]
  Potency: inactive
[2]
  Potency: inactive
[3]
  Potency: inactive
[4]
  outcome: inactive
[5]
  outcome: inactive
[6]
  Potency: inactive
[20]
  Potency: inactive
[19]
  Potency: inactive
[8]
  Potency: inactive
[9]
  Potency: inactive
[10]
  Potency: inactive
[11]
  Potency: inactive
[13]
  Potency: inactive
[15]
  Potency: inactive
[16]
  Potency: inactive
[17]
  Potency: inactive
[18]
  Potency: inactive
